Data from publication PMC5540273 (PLoS ONE, 2017).

Columns and labels:
Details in all cases: concentration: 1 μM, replicates: in singlicate; n = 1
BRSK2 = test system: BRSK2
BTK = test system: BTK
BUB1 = test system: BUB1
CAMK1B = test system: CAMK1B
CAMK1D = test system: CAMK1D
CAMK1G = test system: CAMK1G
CAMK1 = test system: CAMK1
CAMK2A = test system: CAMK2A
CAMK2B = test system: CAMK2B
CAMK2D = test system: CAMK2D
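Also: KINOMEscan kinase panel screen.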

Compound	%Inh (BRSK2) [%]	%Inh (BTK) [%]	%Inh (BUB1) [%]	%Inh (CAMK1B) [%]	%Inh (CAMK1D) [%]	%Inh (CAMK1G) [%]	%Inh (CAMK1) [%]	%Inh (CAMK2A) [%]	%Inh (CAMK2B) [%]	%Inh (CAMK2D) [%]
Cn1c(=O)c(F)c(Nc2ccc(I)cc2F)c2c(=O)n(OC[C@H](O)CO)cnc21	15	0	0	0	8	0	0	4	12	9
COc1cc(Nc2nccc(N3CCC(NC(=O)C4COc5ccccc5O4)C3)n2)cc(OC)c1OC (stereo not shown) [GSK1379761]	0	53	53	25	8	8	21	8	0	9
COc1ccc(-c2coc3ccc(-c4nnc(SCc5cccc(C#N)c5)o4)cc23)cc1	10	0	0	6	23	8	26	0	0	7
Cc1ccccc1COc1cc(-n2cnc3cc(Cl)ccc32)sc1C(N)=O [GW813349]	2	18	0	0	5	0	0	0	0	0
O=C(NCc1cccs1)c1cc(C(=O)c2c(Cl)cccc2Cl)c[nH]1 [GW823670]	0	0	0	0	0	0	0	0	0	0
OCCCNc1nccc(-c2c(-c3cccc(C(F)(F)F)c3)nn3cc(C(F)(F)F)ccc23)n1 [GW630813]	0	0	42	0	14	1	11	0	0	22
COc1cccc(C2=C(N(C)c3ccccc3)C(=O)NC2=O)c1 [SB-334865]	0	0	53	8	12	0	4	0	0	17
COc1cccc(-n2cnc3c(N)ncnc32)c1 [SKF-97416]	6	0	57	20	11	0	16	0	0	12
O=C1NC(=O)C(c2ccccc2)=C1Nc1cccc(O)c1 [SB-390534]	0	0	0	0	0	0	0	17	0	62
COC(=O)c1c(-c2ccccc2)c2cc(C)ccc2c(=O)n1Cc1ccccc1	0	0	0	0	19	12	21	0	0	0
COc1cc(OC)cc(-c2cc3cnc(N)nc3nc2NC(=O)NC(C)(C)C)c1	6	0	0	0	0	0	0	0	0	4
CCc1nc(-c2cccc(C)c2)c(-c2ccncc2)s1	0	0	35	9	23	0	8	0	0	0
CCC(=O)c1c(-c2ccccc2)c2cc(Cl)ccc2c(=O)n1Cc1cc(C(=O)NC2CC2)n(C)n1	0	15	6	0	12	0	20	0	0	0
CCn1c(-c2nonc2N)nc2ccccc21 [SB-693162/GW549034]	4	29	0	8	20	0	17	5	0	0
O=C(Nc1ccc2c(c1)OCO2)NC1CCN(c2ccnc(NCc3ccc(F)cc3)n2)CC1 [GSK1379859]	0	0	7	0	16	0	16	0	0	7
CCC(=O)c1c(-c2ccccc2)c2cc(Cl)ccc2c(=O)n1Cc1cc(S(C)(=O)=O)n(CCC(C)(C)O)n1	0	23	14	0	0	33	7	15	0	24
COc1ccc(-c2cc3c(C)nc(N)nc3n([C@H]3CC[C@H](OCCO)CC3)c2=O)cn1	0	0	0	7	0	0	0	0	0	0
Nc1ncnc2c1ncn2-c1ccc(Cl)cc1 [AH2635]	9	0	25	3	4	0	5	0	0	0
CCc1ccc(-c2ccc3c(c2)-c2nn(C)cc2S(=O)(=O)N3C)cc1	11	13	0	0	5	16	2	9	19	25

Compound	%Inh (BRSK2) [%]	%Inh (BTK) [%]	%Inh (BUB1) [%]	%Inh (CAMK1B) [%]	%Inh (CAMK1D) [%]	%Inh (CAMK1G) [%]	%Inh (CAMK1) [%]	%Inh (CAMK2A) [%]	%Inh (CAMK2B) [%]	%Inh (CAMK2D) [%]
Cc1ccc(Oc2ccc(Nc3ncnc4cc[nH]c34)cc2C)cn1	19	19	0	0	34	0	16	0	0	0
CCn1c(-c2ccoc2)nc2cnccc21 [SB-733887]	0	0	59	0	8	0	2	0	0	0
CN1C(=O)C(Nc2cc(Cl)c(O)c(Cl)c2)=C(c2ccc(Cl)cc2)C1=O [SB-404321]	0	0	12	25	0	0	0	0	0	0
CN1C(=O)C(Nc2ccccc2)=C(c2ccccc2)C1=O [SB-300079]	0	0	32	0	0	0	0	0	0	0
COc1ccc(-n2cnc3c(N)ncnc32)cc1 [SKF-97236]	14	8	4	25	10	0	5	0	0	0
Cc1c(Cn2c(C)nn3c(=O)cc(N4CCO[C@H](C)C4)nc23)cccc1C(F)(F)F [GSK2373690]	0	0	0	0	7	0	7	0	0	0
Cl.c1ccc(Cn2cnc3cc(Nc4ncnc5ccccc45)ccc32)cc1 [GW272142]	0	0	38	31	0	0	0	0	0	15
COc1cc2nccc(Nc3cccc(Oc4ccccc4)c3)c2cc1OC.Cl [GW284543]	1	24	38	28	0	0	2	0	0	6
CCCC(=O)Nc1n[nH]c2ncc(-c3cccc4ccccc34)cc12 [SB-642057]	0	0	35	7	14	11	0	0	0	14
Nc1n[nH]c2nnc(-c3ccccc3)c(-c3ccccc3)c12 [GW554060]	0	2	60	5	0	4	3	0	0	0
COc1cc(Nc2ccnc3ccc(C(F)(F)F)cc23)cc(OC)c1OC [GW577382]	10	35	23	38	14	1	17	0	0	5
C[C@@H]1CC[C@H](C(=O)NC2CCCCC2)CN1c1cc(-c2ccc3c(N)n[nH]c3c2)nc(N)n1 [GSK2291363]	10	0	48	2	29	22	35	4	16	18
Cc1cccc(-c2nc(Nc3ccc4c(cnn4C)c3)c3ccccc3n2)n1 [GW876731]	2	0	34	0	0	0	10	0	8	2
Nc1nccc2scc(-c3ccc4c(c3)CCN4C(=O)Cc3ccccc3)c12 [GSK2576924]	0	0	0	33	10	0	9	10	2	4
COC(=O)c1c(-c2ccccc2)c2cc(Br)ccc2c(=O)n1Cc1ccc(S(C)(=O)=O)cc1	0	47	15	0	26	21	42	21	6	18
Nc1ncnc2c1ncn2-c1cccc(F)c1 [SKF-97560]	5	22	39	0	0	0	0	0	3	0
CCC(=O)c1c(-c2ccccc2)c2cc(Cl)ccc2c(=O)n1Cc1cc(S(C)(=O)=O)n(CC(F)F)n1	0	0	4	0	0	1	0	2	0	0
O=C(NCCNc1ccnc(Nc2ccc(F)cc2)n1)Nc1ccc2c(c1)OCO2 [GSK1379882]	0	0	18	0	9	0	20	0	0	4
